From PubChem
Sampled rows, rich in hits. Any-hit rate of the full collection: about 18%.
Six1-Eya2 inh: qHTS Assay for Inhibitors of the Six1/Eya2 Interaction | hit rate 0.56% among 360,000 | AlphaScreen GST-Six1/His-Eya2 binding, biochemical; hits give low values | Homeobox protein SIX1 (Homo sapiens) + Protein phosphatase EYA2 (Homo sapiens), … | activity change, % (test concentration not listed); in the data active = activity change below about -65%; inconclusive = mostly about -30% to -63%
Target sequence (O00167 whole entry, looked up): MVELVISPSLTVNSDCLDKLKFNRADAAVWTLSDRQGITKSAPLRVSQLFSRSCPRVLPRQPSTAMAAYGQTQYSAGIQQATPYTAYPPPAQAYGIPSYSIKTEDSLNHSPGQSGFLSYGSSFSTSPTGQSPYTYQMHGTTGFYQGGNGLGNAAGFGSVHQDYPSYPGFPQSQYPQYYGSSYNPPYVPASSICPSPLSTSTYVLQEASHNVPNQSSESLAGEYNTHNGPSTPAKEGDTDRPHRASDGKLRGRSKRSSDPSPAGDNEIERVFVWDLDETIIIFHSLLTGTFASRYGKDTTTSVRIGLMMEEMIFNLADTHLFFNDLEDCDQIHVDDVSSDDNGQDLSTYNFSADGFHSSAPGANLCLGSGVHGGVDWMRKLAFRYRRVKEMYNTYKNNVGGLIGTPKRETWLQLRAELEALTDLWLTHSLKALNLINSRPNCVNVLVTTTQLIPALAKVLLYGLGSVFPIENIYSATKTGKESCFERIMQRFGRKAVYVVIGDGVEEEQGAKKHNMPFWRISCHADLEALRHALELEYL
Target sequence (Q15475 whole entry, looked up): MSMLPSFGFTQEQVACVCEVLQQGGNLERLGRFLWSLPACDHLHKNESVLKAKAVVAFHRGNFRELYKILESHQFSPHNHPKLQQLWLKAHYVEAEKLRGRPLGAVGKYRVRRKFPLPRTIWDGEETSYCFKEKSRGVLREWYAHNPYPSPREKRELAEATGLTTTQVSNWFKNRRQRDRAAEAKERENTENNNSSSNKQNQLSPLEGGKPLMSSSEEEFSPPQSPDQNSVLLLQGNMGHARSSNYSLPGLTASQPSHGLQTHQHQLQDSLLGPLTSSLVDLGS
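GST-Six1 + His-Eya2 (5X stock: 250/500 nM); Tris pH 8.0, 300 mM NaCl, 0.05% BSA, 0.02% Tween 20; GSH donor/Ni acceptor beads; 1 h 37 °C dark; AlphaScreen readout.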
TDP1 cell noCPT: qHTS for Inhibitors of human tyrosyl-DNA phosphodiesterase 1 (TDP1): qHTS in cells in absence of CPT; DT40 Tdp1-/- hTDP1 cells, no CPT, ATP luminescence, 48 h; Potency, µM (series often up to 46.2 µM), for inactives: top-dose activity change, negative = growth inhibition, actives largely listed as inhibitors; hit rate 15% among 420,000; also: potency is read from the fitted curve at half-maximal effect; nearly all actives have a fitted effect of over 55% in size
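Growth of hTDP1-complemented DT40 Tdp1-knockout cells is measured by ATP luminescence after at least 48 hr compound exposure at 37 °C, with DMSO substituting for the 20 nM CPT used in the parallel screen.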
CtBP-E1A blk: qHTS Assay for Inhibitors of the CtBP/E1A Interaction; AlphaScreen GST-E1A/His-CtBP binding, 1536-well; hits give low values; hit rate 0.49% among 340,000; activity change, % (test concentration not listed); in the data active = activity change below about -65%; inconclusive = mostly about -30% to -63%
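Protein mix (5X: 125 nM each GST-E1A, His-CtBP) was incubated with pinned compound 2 h at 37 deg C in dark, in 50 mM Tris pH 8.0 buffer with 300 mM NaCl. Glutathione donor and nickel acceptor beads followed; AlphaScreen signal read after 1 h.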
TDP1 cell CPT: qHTS for Inhibitors of human tyrosyl-DNA phosphodiesterase 1 (TDP1): qHTS in cells in presence of CPT; Potency, µM (series often up to 46.2 µM), without a hit: at the top dose activity change, negative = growth inhibition, most hits filed as inhibitors; chicken DT40 Tdp1-/-;hTDP1 cells + 20 nM CPT, ATP luminescence, 48 h; AID 686979, 2013; hit rate 12% among 420,000; also: potency is read from the fitted curve at half-maximal effect; nearly all actives have a fitted effect of over 55% in size
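Cell growth measured by CellTiter-Glo luminescence after a minimum 48 h, 37 C compound exposure with 20 nM CPT in Tdp1-knockout DT40 cells stably expressing hTDP1, seeded 400/well; qHTS titration format.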
IL-1B inflam inh: qHTS for Inhibitors of Inflammasome Signaling: IL-1-beta AlphaLISA Primary Screen | activity change, % at 57.5 µM | THP-1 LPS/ATP IL-1B secretion, AlphaLISA, 16 h; hits give low values | hit rate 4.7% among 360,000; in the data active = activity change below about -50%; inconclusive = mostly about -30% to -49%
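THP-1 cells pretreated 1 hr with compounds (up to 57.5 uM final), then stimulated with LPS (250 ng/mL final) plus ATP (1.25 mM final); secreted IL-1B measured by AlphaLISA after 16 hr, decreased signal indicating inhibition.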
TDP1 block: qHTS Assay for Inhibitors of Tyrosyl-DNA Phosphodiesterase (TDP1). hit rate 0.28% among 350,000. Potency, µM (highest dose often 130 µM), for inactives: top-dose activity change, negative = inhibition, most hits filed as inhibitors. Tyrosyl-DNA phosphodiesterase 1 (Homo sapiens), Q9NUW8. recombinant TDP1, AlphaScreen DNA substrate cleavage; also: potency is read from the fitted curve at half-maximal effect; nearly all actives have a fitted effect of over 40% in size
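AlphaScreen read-out: signal falls as enzyme removes the 3' tyrosine-FITC from a 5'-biotinylated DNA oligo (15 nM, 5 min, RT). Enzyme was E. coli-made recombinant Tdp1 at 1 nM, exposed to compound for 15 min beforehand; beads 10 ug/ml, 10 min.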
An asterisk follows results filed as active; u = inconclusive; x = no result shown; [ ] = dose if it differs, or a comment. Unless noted, calls follow the shape of the dose curve; as a rule, active = well fitted curve in the direction sought with a large enough effect; inconclusive = small, poorly fitted or top-dose-only effect, or another doubt; inactive = no such curve, though single readings can be large; an effect the other way counts as inactive or inconclusive. % is scaled to controls: 0 for no effect and ±100 for the full control effect.

SMILES	Six1-Eya2 inh	TDP1 cell noCPT	CtBP-E1A blk	TDP1 cell CPT	IL-1B inflam inh	TDP1 block
CCN1C(=O)/C(=C/c2ccc(N3CCCC3)cc2)NC1=S	u	23.1µM*	-23.6	23.1µM*	-67.4*	6.9%
CC1C(=O)N(Cc2cn(Cc3ccco3)nn2)CCS(=O)(=O)N1Cc1ccc(-c2cccc(N(C)C)c2)cc1 (centres undefined)	-29.6	16.4µM*	-11.3	25.9µM*	-17.6	x
CN(C)c1ccc(Cl)c(NC(N)=S)c1	4.0	-26.6%	4.5	-28.3%	21.5	x
Cn1c2ccccc2c(=O)c2c(=O)n(-c3ccccc3)c(C3CCCCC3)nc21	4.5	u	-1.4	u	0.0	1.9%
Clc1ccc(CSc2ncn[nH]2)cc1	6.0	14.1%	1.7	-2.2%	4.8	2.0%
C(#Cc1ccc(C#CCN2CCOCC2)cc1)CN1CCOCC1	2.1	2.4%	-4.0	-13.8%	18.5	3.8%
COc1ccc(S(=O)(=O)Nc2c(NC3CCCCC3)c3ccccc3oc2=O)cc1Cl	-12.5	-15.2%	-15.2	u	-19.1	4.1%
CCN(CC)c1ccc(S(=O)(=O)N2CCOCC2)cc1NC(=O)CN1CCc2ccccc2C1	-16.3	7.31µM*	-8.8	4.61µM*	-110.5*	0.0%
COc1ccc(C(=O)NCC(=O)N2CCc3ccccc3C2)cc1	3.7	-15.7%	5.9	6.4%	-9.0	5.1%
CCc1ccc(NC(=O)N(Cc2cn(CC)c3ccccc23)C2CCCCC2)cc1	x	11.6µM*	x	7.31µM*	x	4.7%
CC(C)n1nc(C(=O)Nc2nnc(SCc3c(Cl)cccc3Cl)s2)c2ccccc2c1=O	14.1	u	-24.6	10.3µM*	40.5	7.1%
CS(=O)(=O)Nc1cccc(-c2cc(NC=O)c3ncc(-c4ccc(F)cc4)n3c2)c1	u	u	u	23.1µM*	34.2	x
O=C(Nc1ccccc1)c1cc(C2CCCN(C(=O)c3ccc4c(c3)CCO4)C2)on1 (centres undefined)	1.3	-25.9%	-4.6	2.2%	3.8	x
Cc1ccc2nc(N3CCC(C(=O)N4CCN(c5cccc(C)c5C)CC4)CC3)[nH]c2c1	x	5.8µM*	x	2.91µM*	x	13.5%
CC(=O)Nc1ccc(NC(=O)C2(C)Cc3c(-c4ccc(NC(C)=O)cc4)ccnc3O2)cc1 (centres undefined)	-9.3	2.3%	3.5	1.0%	-18.3	x
CC1(C(=O)Nc2cccc(C(F)(F)F)c2)Cc2c(-c3ccccc3)ccnc2O1 (centres undefined)	5.7	u	2.6	u	12.9	x
COc1ccc(NC(=O)Nc2cccc3c2O[C@H](CN(C)S(=O)(=O)c2ccc(OC)cc2)[C@@H](C)CN([C@H](C)CO)C3=O)cc1	-6.5	u	-3.2	u	-28.0	3.3%
COc1cc2c(C(=O)N3CCN(c4ccccc4C)CC3)c(C)oc2cc1Br	0.1	16.4µM*	0.3	u	-73.3*	-0.9%
COc1ccc(Nc2cnn(-c3nc4ccccc4s3)c(=O)c2Cl)cc1	-19.1	4.11µM*	-0.5	2.06µM*	-81.2*	-9.1%
CC(C)C(NC(=O)CNC(=O)OC(C)(C)C)C(=O)NCc1ccccc1 (centres undefined)	2.6	-2.9%	1.7	-10.3%	u	0.0%
CCN(CC)CC(=O)Nc1ccc2c(c1)N(C(=O)CN(CC)CC)c1ccccc1CC2	3.4	u	8.6	u	u	2.3%
COc1ccc(CNC(=O)CCCN2C(=O)CCn3nc(-c4cn(C)c5ccccc45)cc32)cc1	x	u	x	-27.1%	x	0.6%
Cn1ncc([N+](=O)[O-])c1C(=O)Nc1ccc(-c2nc3ccccc3[nH]2)cc1	-28.8	18.4µM*	-27.5	u	-13.6	3.1%
O=C(CCSc1ccc(Cl)cc1)N1CCN(S(=O)(=O)c2ccccc2)CC1	-4.2	18.4µM*	15.0	20.6µM*	-13.3	-2.5%[56.1 µM]
Cc1ccc(Cn2c(=O)c3ccccc3n3c(CCC(=O)O)nnc23)cc1	9.5	3.5%	-15.0	3.2%	-9.6	x
SMILES	Six1-Eya2 inh	TDP1 cell noCPT	CtBP-E1A blk	TDP1 cell CPT	IL-1B inflam inh	TDP1 block
COc1ccc(NC(=O)/C(C#N)=C\c2ccc(N3CCOCC3)o2)cc1	-12.8	20.6µM*	-12.2	u	-19.5	4.9%
C=CCOc1nc2c(c(=O)n(C)c(=O)n2C)n1C	-0.3	9.1%	0.1	-9.7%	9.4	1.1%
OC1(c2ccc(F)cc2)CSC(=Nc2cccnc2)N1Cc1ccco1 (centres undefined)	-6.7	u	-4.0	u	-5.3	-10.3%
COc1ccc(-n2c(-c3ccc(C)cc3)cc3c2CC(C)(C)CC3=O)c(OC)c1	x	u	x	14.6µM*	x	12.7%
FC(F)(F)c1cnc(COc2cc(Cl)cc(Cl)c2)c(Cl)c1	20.9	-28.9%	10.1	-20.4%	-74.1*	x
COc1ccc(C(=O)NCCONC(=O)c2ccc(OC)cc2)cc1	-8.6	-1.5%	-4.7	-14.9%	21.4	1.2%
CCN1CCCC1CN(Cc1cc2ccc(C)c(C)c2[nH]c1=O)C(=O)Nc1ccccc1OC (centres undefined)	12.3	u	18.2	18.4µM*	u	5.1%
C/C(=N\N=C1\NC(=O)C(CC(=O)O)S1)c1ccccn1 (centres undefined)	u	-6.7%	u	-1.5%	4.0	10.1%
CCN(CC)c1ccc(S(=O)(=O)N2CCOCC2)cc1NC(=O)COC(=O)/C=C/c1ccc(O)c(OC)c1	7.0	20.6µM*	0.5	u	-0.7	x
COc1cccc(/C=N/n2c(N)nc3ccccc32)c1OC	-2.3	-24.4%	6.7	-26.0%	-68.3*	4.5%
CCc1ccc(CNC(=O)COc2cc(=O)n(CC)c3ccccc23)cc1	x	25.9µM*	x	u	x	4.6%
CCSCCCn1[nH]c2ccccc2c1=O	-3.0	u	0.6	u	15.2	x
Nn1c(SCC(=O)Nc2ccc3c(c2)OCCO3)nnc(CCC(=O)O)c1=O	3.0	u	1.8	20.6µM*	-4.3	2.4%
CCN(CC)C(=O)Cn1c(SCCOc2ccc(Cl)cc2)nc2ccccc21	x	20.6µM*	x	u	x	5.7%
O=C(NCc1ccc[n+](CCCCS(=O)(=O)[O-])c1)c1ccc(OC(F)F)cc1	x	x	x	x	x	-2.6%
COc1cccc(-c2nc(S(=O)(=O)c3ccccc3)c(N3CCC(C)CC3)o2)c1	x	8.2µM*	x	u	x	5.3%
COc1ccc(-c2ccc(CN3C(C(C)C)C(=O)N(Cc4cn(CCC5OCCO5)nn4)CCS3(=O)=O)cc2)cc1OC (centres undefined)	-13.9	-9.4%	-9.4	-36.3%	-3.1	x
